# According to the supplement of paper PMC11417369:
# ± gives the standard deviation of the averaged measurements. Whole data set: some 25,000 sequences, median “ln(normalized median fluorescence intensity)” near 8.6, cut for the highest 2% near 10. The list comes from a sample in which the highest values are over-represented; it also holds similar and randomly drawn sequences.
# System: PfAP2-EXP AP2 domain (GST-tagged)
# Assay: gcPBM binding intensity (ln(normalized median fluorescence intensity)); higher = stronger DNA binding
# Summary of the method: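 Using an Agilent 4 × 180k array, primer-extended double-stranded 36-bp intergenic genomic probes and negative controls were exposed for 1 h to GST-fused P. falciparum DNA-binding domains expressed in E. coli. Binding was carried out in 1× PBS with 1% milk, 0.2 mg/ml BSA, 0.5% salmon testes DNA and 0.03% Triton X-100, and protein was detected with Alexa488 anti-GST antibody and a 488 nm scan. Binding intensity is the highest Masliner-normalised natural-log median intensity across replicate spots of either probe orientation.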
row,Sequence,gcPBM binding intensity (ln)
1,ATTTCCTGGCTACTGTGTACTGACCTCCAGACTGCT [XGTACX_site2005],8.81 ± 0.55
2,CCCTCTTCTCTCATATCACACATGTCATCCTTATCC [CACACA_site5078],9.15 ± 0.42
3,TAAAGGAGCCTATGAACACACACATGTACTTATATT [CACACA_site9351],8.56 ± 0.4
4,AATAAACATAAATAAAAATTATAAAATATATATATG [CACACA_negctrl_site1709],8.38 ± 0.32
5,GTTTGATAACACCTACAAACTCTTTTTTTTTTTTTT [CACACA_negctrl_site1134],8.41 ± 0.53
6,TGAACTTACTTGGACATACACACATATATATATATA [CACACA_site2977],10.2 ± 0.27
7,ATTATTGTTTATTGATTTTTGTTAAAATAGGAAATT [GTGCAC_negctrl_site181],8.37 ± 0.4
8,CATATATAAAAAAACACACACATATATATATATATA [CACACA_site1195],10.2 ± 0.61
9,TTTCTAGTTACAAGAGTGCATAATATATAAAAATAA [GTGCAC_site9874],8.85
10,ATTTATTTTCTGTGTACACATATGTTGGGTATTTTA [CACACA_site5902],9.14 ± 0.45
11,ACTAATTACTATAAAACACACATATATATATATATA [CACACA_site2591],10.2 ± 0.29
12,AATAAATTAATTTTGGGTACATATATATATATATAT [XGTACX_site3807],10.2 ± 0.23
13,AGTATACTCGGACACACACACACATATATATATATA [CACACA_site5031],10.3 ± 0.2
14,ATTCTATATTTAAATGCATGCACTTTCTATTTTTTT [TGCATGCA_site435],10.6 ± 0.52
15,TTATTATATTAAAAGAGGACACATTTATTTTTTTTT [XGTACX_site1241],8.09 ± 0.53
16,TATATTATATTTTTATGTACATATATGTTTTTTTTT [XGTACX_site8239],8.52 ± 0.092
17,TATACCTATAGACACACACACATAAATAGATATATA [CACACA_site6748],8.83 ± 0.51
18,TAAATACATAAATACACACACATATATATATATATA [CACACA_site5549],10.2 ± 0.35
19,AATGGATGGTCCAAATGTACATATATATATATATAT [XGTACX_site4800],10.1 ± 0.41
20,AATAAATAAATAAGTACACACATATATATATATATA [CACACA_site284],10.2 ± 0.6
21,AATAAATTACTATGTACACACATAAGAGTATAAATA [CACACA_site6940],8.56 ± 0.32
22,TGGGTCTCTAACTGGTGTACTATTTACATATTATAC [XGTACX_site8593],8.75 ± 0.37

row,Sequence,gcPBM binding intensity (ln)
1,TGGAAAATTATTAACACACACATATAAATATATATA [CACACA_site46],8.4 ± 0.45
2,ATGTATATATATATATGTACATATTTTTTATATGTA [XGTACX_site441],8.29 ± 0.25
3,TAAAGTGTAAAATTCACACACATATATATATATATA [CACACA_site4883],10.1 ± 0.36
4,CAAAATAAAAAATTCACACACATATATATATATATA [CACACA_site2088],10.2 ± 0.38
5,AAGAACAAACAAAATAGTACAATATATATATATATA [XGTACX_site4258],10 ± 0.28
6,CTAAAATACGGACACACACACACATATATATATATA [CACACA_site6138],10.3 ± 0.15
7,AATATTCAATATAAAGTGCATTATTGTGGACCTAAT,8.77 ± 0.099
8,ATTTCTTCTTTTTTTGTGAAACTGGAATATATATAT [XGTACX_negctrl_site527],9.17 ± 0.057
9,TTTATGTGTATTAAGTGTACACATATAGTGTATTTT [XGTACX_site999],8.42 ± 0.31
10,TTTTTATAACATAAAAGTACATATTTTTAATTTAAT [XGTACX_site4394],8.05 ± 0.4
11,GTCCAATAAGGAAGAGTGCAAAAATTAAATAATATA [GTGCAC_site9751],8.76 ± 0.28
12,AAACAAAAAAAATAAGCACACATATATATATATATA [CACACA_site8173],10.1 ± 0.26
13,AAAAAAAAAATTCATTGTACATATATATATATATAT [XGTACX_site8346],10.2 ± 0.22
14,CTTTGTAGTTGGTCCACACACATATCTGGAAGAATA [CACACA_site4834],8.54 ± 0.39
15,CAAAGTATTATGATTACACACATGTGCTTTTTTCTT [CACACA_site163],8.57 ± 0.42
16,AAATTAATAAGTCACACACACATATATAATATATAT [CACACA_site799],8.54 ± 0.36
17,ATCATGTTATATACATGTACATATATATATATATAT [XGTACX_site1329],10.2 ± 0.3
18,AAAGAAAGTACCTTCACACATATAAGAATATAATAT [CACACA_site5214],8.6 ± 0.52
19,TACATACACAGACACACACACATATATATATATATA [CACACA_site3557],10.2 ± 0.2
20,ATTATGTTAATAATATGTACATATATCTACATATAT [XGTACX_site7978],8.37 ± 0.33
21,TAATAATAGTAAATATGTACATATATATATATATAG [XGTACX_site4602],8.73 ± 0.3
22,GTACCTATTTCATACACACACACACGCAAACAAACA [CACACA_site6590],9.01 ± 0.34
